# Compounds with a hit are over-represented: about 12% of the library has one in this group of screens.
# PLK1 PBD block = blocks phosphopeptide binding to human PLK1 polo-box domain. 360,000 tested, 2.8% active. Plk1 PBD binding of FITC phosphopeptide, fluorescence polarization. Potency, µM, for the others: max response, negative = inhibition, most hits filed as inhibitors; further: potency means the concentration at half of the fitted maximal effect; series mostly up to about 57 µM; on the % scale 0 is the no-effect control and ±100 the full control effect; nearly all actives have a fitted effect of over 65% in size
# Target sequence (P53350 whole entry, looked up, the tested form may be a part): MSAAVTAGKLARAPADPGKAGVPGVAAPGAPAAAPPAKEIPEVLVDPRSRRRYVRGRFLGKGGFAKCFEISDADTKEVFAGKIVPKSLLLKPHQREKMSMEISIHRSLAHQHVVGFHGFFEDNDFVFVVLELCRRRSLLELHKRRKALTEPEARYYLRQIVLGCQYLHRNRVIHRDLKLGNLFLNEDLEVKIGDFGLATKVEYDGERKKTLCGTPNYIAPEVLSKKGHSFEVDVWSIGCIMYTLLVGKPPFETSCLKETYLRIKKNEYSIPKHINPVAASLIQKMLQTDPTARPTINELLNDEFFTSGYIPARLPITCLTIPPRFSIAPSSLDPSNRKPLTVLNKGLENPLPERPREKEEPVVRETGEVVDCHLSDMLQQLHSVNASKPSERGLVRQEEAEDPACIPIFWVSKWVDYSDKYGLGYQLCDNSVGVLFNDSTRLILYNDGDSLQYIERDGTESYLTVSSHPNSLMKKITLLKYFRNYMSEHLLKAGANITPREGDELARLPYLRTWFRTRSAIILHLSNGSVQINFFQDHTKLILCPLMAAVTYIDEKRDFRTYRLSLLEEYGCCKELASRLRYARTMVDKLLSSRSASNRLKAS
# BAZ2B block = inhibitors of human BAZ2B bromodomain; AID 504333; 360,000 tested, 4.4% active; Potency, µM (highest dose often 114 µM), without a hit: top-dose activity change, negative = inhibition, actives largely listed as inhibitors; Q9UIF8; AlphaScreen BAZ2B-H3K14Ac peptide displacement; further: potency means the concentration at half of the fitted maximal effect; on the % scale 0 is the no-effect control and ±100 the full control effect; nearly all actives have a fitted effect of over 60% in size
#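 BAZ2B 50 nM plus b-H3(5-23)K14Ac 50 nM, PBS pH 7.4/0.01% Tween-20, 30 min RT; compound added (max 110 uM), 30 min RT; streptavidin donor/Ni-chelate acceptor beads 10 ug/mL final, 20 min dark; AlphaScreen read.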
# G9a block = blocks human histone lysine methyltransferase G9a; G9a H3K9 monomethylation, AlphaScreen, 2 h; Q96KQ7; AID 504332; 350,000 tested, 8.8% active; Potency, µM (highest dose often 102 µM), inactives show at the top dose activity, negative = inhibition, hits mostly inhibitors; further: potency means the concentration at half of the fitted maximal effect; on the % scale 0 is the no-effect control and ±100 the full control effect; nearly all actives have a fitted effect of over 75% in size
#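 Methyltransferase reactions run at room temperature for 2 h (20 nM enzyme, 500 nM biotin-H3K9 peptide, 20 uM SAM) after a 15 min compound preincubation; product detected by AlphaScreen beads and anti-H3K9me1 antibody.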
# HP1b chromo inh = HP1-beta chromodomain-methylated histone interaction inhibition. P83916. 390,000 tested, 0.56% active. AID 540317. AlphaScreen HP1-beta / biotin-H3K9me3 peptide binding. Potency, µM (titrated, usually from 114 µM), for the others: top-dose activity change, negative = inhibition, hits mostly inhibitors; further: potency means the concentration at half of the fitted maximal effect; nearly all actives have a fitted effect of over 70% in size
#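 Compound inhibition of the preformed complex between 50 nM HP1-beta and 50 nM biotinylated H3K9me3 peptide was read by AlphaScreen. Buffer was PBS pH 7.4 with 0.01% Tween-20. Incubations ran 30 min at room temperature, with 10 ug/mL donor/acceptor beads.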
# PI5P4Ka inh = inhibitors of human PI5P4K alpha; 330,000 tested, 1.2% active; PI5P4Kalpha enzyme, ADP-Glo luminescence, 60 min; active compounds read low; max response, %; P48426; AID 652105; active means max response of -50% or lower; inconclusive means between -30% and -50%; inactive means -30% or higher; further: value at the top dose of about 77 µM; on the % scale 0 is the no-effect control and ±100 the full control effect
#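 Compounds were pin-transferred onto PI5P4Kalpha and substrate in HEPES pH 7.4 buffer with EGTA, CHAPS and 5% DMSO. ATP (5 microM final) started the reaction, which ran 60 minutes at room temperature before ADP-Glo detection.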
# JMJD2A Tudor = JMJD2A Tudor domain (human) inhibition; O75164; AlphaScreen JMJD2A-Tudor / H3K4me3 peptide binding; Potency, µM (series often up to 114 µM), without a hit: at the highest dose activity change, negative = inhibition, hits mostly inhibitors; 390,000 tested, 4.4% active; further: potency means the concentration at half of the fitted maximal effect; on the % scale 0 is the no-effect control and ±100 the full control effect; nearly all actives have a fitted effect of over 50% in size
# * marks the source's active call; other numbers are inactive results; ? = inconclusive; / = no result shown; [ ] = remark or other dose. Unless noted, the call rests on the fitted dose curve; in most records, active means well fitted curve in the direction sought with a large enough effect; inconclusive means small, poorly fitted or top-dose-only effect, or another doubt; inactive means no such curve, though single readings can be large; an effect the other way counts as inactive or inconclusive.
SMILES,PLK1 PBD block,BAZ2B block,G9a block,HP1b chromo inh,PI5P4Ka inh,JMJD2A Tudor
CC1=CC(C)(C)n2c(O)c(N=N)c3c(C)ccc1c32,-25%,?,50µM*,-16%[57 µM],25,45µM*
Cc1c(C(=O)Oc2ccc(-c3cnc4ccccc4n3)cc2)cccc1[N+](=O)[O-],-11%,-24%,20µM*,17%,-23,-34%
COc1ccc(CCNc2oc(COc3ccc(Cl)cc3)nc2C#N)cc1OC,/,20µM*,?,-21%,/,?
O=C(COC(=O)/C=C/c1ccc(Br)o1)NC1CCCCC1,-24%,?,2%[12.7 µM],8%,-23,79µM*
CCc1ccccc1NC(=O)Cn1c(=O)n(-c2ccc(C)c(C)c2)c(=O)c2oc3ccccc3c21,/,-3%,-2%[59 µM],44%,/,2%
C/C=C/Cn1c(SC)nc2c1c(=O)[nH]c(=O)n2C,27µM*,-3%,8.9µM*,5%,-11,-6%[11.4 µM]
O=C(CCN1C(=O)/C(=C\c2ccccc2)SC1=S)N1CCOCC1,0%,-1%,-3%,27%,3,-12%
O=C(NNc1ccc(F)cc1F)c1cccs1,/,/,/,22%,/,-14%
COc1cccc(C(=O)NNC(=O)c2ccc3ccccc3c2O)c1,-8%,/,/,11%,-7,-23%
CCOc1ccc(-c2nn(-c3ccccc3)cc2/C=C2\SC(=S)N(Cc3ccco3)C2=O)cc1,-18%,-9%,9%[59 µM],-2%,5,?
CCC(CC)N1CCN(Cc2nc3ccc([N+](=O)[O-])cc3c(=O)n2-c2ccccc2F)CC1,-1%,-3%,-21%,-16%,6,-18%
Cn1cnc([N+](=O)[O-])c1Sc1nc2ccccc2[nH]1,-12%,25%,-3%,15%,-15,-9%
CCCCCCCCS(=O)C1CCS(=O)(=O)C1 (stereo not drawn),?,1%,40µM*,46%,-13,11%
CCC(C)Nc1nc(N)c([N+](=O)[O-])c(N2CCCCCC2)n1 (stereo not drawn),-7%,50µM*,-46%,-28%,-9,?
Cc1cccc(OCc2nc(C#N)c(N3CCCC3)o2)c1,1%,40µM*,/,?,3,-35%
CCc1ccc(CNC(=O)CCc2c(C)nn(-c3ccc(N4CCCCC4)nn3)c2C)cc1,/,-24%,-3%[59 µM],13%,/,-23%
COc1ccc(CNC(=O)C2CCN(S(=O)(=O)c3c(C)noc3/C=C/c3cccs3)CC2)cc1,/,/,3%[59 µM],42%,/,2%
O=C(N/N=C/c1ccccc1)c1ccc(N2CCOCC2)c([N+](=O)[O-])c1,0%,-37%,-26%[59 µM],33%,-3,-4%
c1ccc2c(c1)Sc1ccccc1N2CCN1CCCC1,/,/,-41%[12.7 µM],/,/,/
CC(C)c1ccc(NC(=O)Cn2c(=O)n(Cc3nc(-c4ccccc4)no3)c(=O)c3cc4c(cc32)OCO4)cc1,/,-2%,1%[59 µM],38%,/,9%
COc1ccc2nc(NNC(=O)c3cc(=O)c4ccccc4o3)sc2c1,-12%,50µM*,8.9µM*,?,-76*,56µM*
COc1ccc(/C=N/NC(=O)Cn2nc([N+](=O)[O-])cc2C)c(OC)c1OC,-13%,-11%,0%,20%,0,-9%
COc1cc(OC)cc(C(=O)OCC(=O)Nc2nnc(-c3ccccc3)o2)c1,0%,/,/,73%,-14,50µM*
Cc1ccc(C)c(Cn2c(=O)c3c(nc4n3CCN4c3ccccc3)n(C)c2=O)c1,/,-14%,-32%[59 µM],7%,/,-19%
CC(C)(C)NC(=O)CSc1ccc(S(=O)(=O)N2CCOCC2)cn1,-2%,-2%,-13%[12.7 µM],31%,-7,-7%
SMILES,PLK1 PBD block,BAZ2B block,G9a block,HP1b chromo inh,PI5P4Ka inh,JMJD2A Tudor
CCCN1C(=O)SC(CC(=O)Nc2ccccc2C)C1=O (stereo not drawn),-22%,0%,-6%[59 µM],30%,4,1%
Cc1cncn1CCc1nc2c3ccccc3nc(SCC(=O)Nc3ccccc3F)n2n1,/,-13%,1%[59 µM],22%,/,-27%
O=C1OC(CN(Cc2ccccc2)Cc2ccccc2)CN1N=Cc1ccc([N+](=O)[O-])o1 (stereo not drawn),-18%,/,/,-13%,2,-14%
COc1ccc(OC)c2sc(N(CCCN(C)C)C(=O)c3ccc(S(=O)(=O)N4CCc5ccccc5C4)cc3)nc12,/,-12%,8.9µM*,/,/,/
c1ccc(-c2cn3nc(-c4ccccc4)c(-c4ccccc4)nc3n2)cc1,27µM*,99%,141%[59 µM],189%,/,73%
CCCn1cnc2cc(NCc3cccs3)ccc21,-2%,?,18µM*,-1%,1,?
Cc1ccc(NC2=CC(=O)CC(C)(C)C2)cc1F,6%,10%,23%,30%,-2,9%
O=C(c1cc(C(F)(F)F)cc(C(F)(F)F)c1)N1CCC[C@@]2(CCN(c3ccncc3)C2)C1,/,/,3%[12.7 µM],/,/,/
CN(C)c1ccc(C(CNS(=O)(=O)c2ccc3ccccc3c2)c2c[nH]c3ccccc23)cc1 (stereo not drawn),1%,13µM*,10µM*,?,-1,28µM*
CC1(c2nnc(-c3ccc(Cl)cc3)o2)CC(c2cccnc2)=NO1 (stereo not drawn),-2%,/,/,19%,9,-18%
Cc1ccc(-n2c(=O)c3c(cnn3C)n(Cc3ccccc3F)c2=O)cc1,/,-12%,-23%[59 µM],18%,/,-4%
CCOC(=O)c1c(S(=O)(=O)N2CCCC(C(=O)Nc3cccc(C#N)c3)C2)c(C)n(C)c1C (stereo not drawn),/,?,-1%[59 µM],7%,/,-24%
NNc1nc2c(F)cccc2s1,-7%,50µM*,?,?,-10,89µM*
CCOc1ccc(NC(=O)Cn2nnc(C(=O)OC)c2C(=O)OC)cc1,/,-3%,3%[59 µM],17%,/,-10%
O=C(/C=C/c1ccco1)NCCc1ccc(F)cc1,-29%,79µM*,40µM*,?,?,-36%
O=C(CC(C(=O)O)N1CCOCC1)Nc1ccc(Cl)cc1 (stereo not drawn),0%,10%,?,10%,/,45µM*
Fc1ccc(-c2csc3[n+]2CCS3)cc1,-8%,5%,-4%[59 µM],34%,0,-17%
O=C(CSc1nc(=O)[nH]c2c1CCC2)NCc1ccc(F)cc1,/,1%,1%[59 µM],41%,/,3%
Cc1ccc(S(=O)(=O)N2C[C@H]3C(=O)C[C@@H](c4cccc(Cl)c4)N(S(=O)(=O)c4ccc(C)cc4)[C@H]3C[C@H]2c2ccccc2)cc1,-5%,/,/,/,-5,/
CN(C(=O)CSc1nc2ccccc2n1Cc1cccc(C(F)(F)F)c1)c1ccccc1,/,5%,1%[59 µM],3%,/,-10%
CC(=O)N1CCN(C(=O)c2ccc(-c3cccc(C(F)(F)F)c3)o2)CC1,-10%,4%,50µM*,33%,6,-9%
CC(=O)c1cccc(N2Cc3ccccc3C2=NC(=O)CCl)c1,13µM*,-35%,32µM*,2%,-70*,35µM*

# Screens from PubChem BioAssay.
